M1 antag = antagonists of rat M1 muscarinic receptor; 64,000 compounds, 3.4% hits; AID 628, 2007; CHO-M1 cells, Fluo-4 calcium, ACh EC80 antagonist mode; stronger effect = lower value; B-score at 10 µM; Muscarinic acetylcholine receptor M1 (Rattus norvegicus), P08482;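 active = calcium fluorescence response, raw or row-and-column corrected B-score, differing from the plate sample mean either way at a set confidence level, mostly lower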
Target sequence (P08482 whole entry, looked up): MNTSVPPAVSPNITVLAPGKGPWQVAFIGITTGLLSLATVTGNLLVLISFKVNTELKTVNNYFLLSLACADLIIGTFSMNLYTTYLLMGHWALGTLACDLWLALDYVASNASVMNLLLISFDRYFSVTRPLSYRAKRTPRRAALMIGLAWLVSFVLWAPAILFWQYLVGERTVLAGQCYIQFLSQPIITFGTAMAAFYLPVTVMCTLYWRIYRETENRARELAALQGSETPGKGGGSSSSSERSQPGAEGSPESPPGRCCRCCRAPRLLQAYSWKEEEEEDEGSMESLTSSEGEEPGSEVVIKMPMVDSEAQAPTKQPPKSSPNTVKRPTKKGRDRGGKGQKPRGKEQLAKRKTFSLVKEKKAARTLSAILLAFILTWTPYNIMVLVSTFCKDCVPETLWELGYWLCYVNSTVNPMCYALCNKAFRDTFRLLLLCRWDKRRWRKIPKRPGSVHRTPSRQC
FXIa mix inh = FXIa protease inhibitors in compound pools, primary screen, biochemical, 10-compound mixtures; Coagulation factor XI (Homo sapiens), P03951; purified FXIa, fluorogenic substrate, pooled mixtures; inhibition, % at 5 µM; 62,000 compounds, 0.19% hits; AID 680, 2007;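 also: each value is inhibition by a whole ten-compound pool holding the compound; 0% = enzyme with no mixture and 100% = wells lacking enzyme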
hDAT+cocaine = changed hDAT dopamine uptake under cocaine IC80, either direction, primary screen, cocaine antagonist project, cell-based, LLC-PK1 hDAT, [14C]-dopamine uptake, MLSMR | LLC-PK1 hDAT cells, [14C]-dopamine uptake with cocaine IC80; actives deviate in either direction | B-score at 10 µM | 110,000 compounds, 1.3% hits;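 active = Z score or B-score, a plate-position-corrected score, falls beyond the plate's 99.7% confidence bounds, in either direction; inactive = both scores lie inside the 99.7% bounds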;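 also: scored against the spread of the other compound wells on the same plate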
M1 agonist = M1 muscarinic receptor agonists, primary screen, CHO-M1 cells, Fluo-4 calcium, agonist mode | Muscarinic acetylcholine receptor M1 | Fluo-4 calcium fluorescence; stronger effect = higher value | B-score at 10 µM | 64,000 compounds, 3% hits;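 active = fluorescence rise, raw or as B-score row- and column-corrected plate score, outside the 99.7% band of its plate's samples, either direction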
FXIIa inh mix = human factor XIIa inhibitors, primary screen, biochemical, pooled compound mixtures, fluorogenic substrate. purified FXIIa. inhibition, % at 5 µM. 62,000 compounds, 0.2% hits;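 also: 0% = enzyme without compound and 100% = no enzyme blank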
D1 mod = D1 CRE-luciferase signal change, two-sided – cell-based, HEK293 D1, dopamine EC30, D1 allosteric modulator project, primary screen | dopamine EC30 potentiation; actives deviate in either direction | 58,000 compounds, 5.9% hits | B-score at 10 µM;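 active = luminescence count or its row- and column-corrected plate score outside the 99.7% band of the plate's sample wells, on either side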
D1 mod confirm = D1 receptor positive allosteric modulators, retest, confirmation, cell-based, HEK293 D1, CRE-luciferase, duplicate; shares compounds with D1 mod; dopamine EC30 potentiation; stronger effect = higher value; luminescence at 10 µM; 2,200 compounds, 88% hits; AID 642, 2007;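 active = luminescence in either of two replicates above the same-plate mean plus 3 SD of the low-dose dopamine control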
D1 ag no DA = D1 receptor agonism without dopamine, confirmation, mechanism study for D1 allosteric modulator project, cell-based, HEK293 D1, CRE-luciferase, secondary assay 1 | shares compounds with D1 mod | luminescence, no dopamine; stronger effect = higher value | luminescence at 10 µM | 1,900 compounds, 0.8% hits | AID 646, 2007; in the data active = luminescence above about 3900
Isoprot counter = isoproterenol response counter-screen activity for D1 modulators; AID 647; calls only at 10 µM; HEK293 D1 CRE-luciferase, isoproterenol EC30 counter-screen; shares compounds with D1 mod; 2,200 compounds, 63% hits;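 active = luminescence in either replicate above plate mean of wells with a partly effective reference agonist dose plus 3 SD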;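 also: isoproterenol raises cAMP through native beta-adrenoceptor Gs so signal bypasses D1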
* marks the source's active call; other numbers are inactive results; i = inactive; nt = no result shown; + = active, no number. A selection: hits, their analogues and other compounds. The true share with any hit is near 7.4%. Rule as the data show it, unless noted: active = inhibition above about 20% (passing the limit was not always enough); inactive = the rest.

SMILES	M1 antag	FXIa mix inh	hDAT+cocaine	M1 agonist	FXIIa inh mix	D1 mod	D1 mod confirm	D1 ag no DA	Isoprot counter
CC(C)(C)n1nnnc1CN1C2CCC1CC(NC(=O)Nc1ccccc1)C2 (configuration not stated)	1.38	-0.7	0.517	0.0186	10.7	4.77*	5228	nt	i
Cn1c(=O)c2c(-c3ccccc3)n(N3CCOCC3)cc2n(C)c1=O	0.833	-0.8	0.876	0.987	5.5	3.31*	6320*	1616	i
N=c1sccn1CC(=O)Nc1ccc(Cl)c(S(=O)(=O)N2CCOCC2)c1	nt	nt	-0.168	nt	nt	nt	nt	nt	nt
COc1c(S(=O)(=O)n2nc(C)cc2C)ccc(Cl)c1Cl	-0.185	3.6	-0.0275	0.908	1.3	3.64*	12296*	1576	i
COc1ccc(Cn2c(C)nc3oc4cc(OC)ccc4c(=O)c3c2=O)cc1	-0.253	4.3	0.11	-0.399	-17.7	0.133	nt	nt	nt
CNc1oc(-c2ccccc2)nc1C#N	-1.34	9.0	-7.84*	0.0567	8.5	7.41*	11304*	1648	+
O=C(NCc1nc2ccccc2[nH]1)C1=C[C@@H](c2ccc(Br)cc2)C[C@@H](OCCCCO)O1	nt	nt	0.213	nt	nt	nt	nt	nt	nt
Cc1cccc(NC(=O)COc2nsnc2N2CCOCC2)c1	0.13	8.6	0.407	-0.267	1.0	nt	nt	nt	nt
CCc1ccc2nc(SCC(=O)N(CC)CC)c(C#N)cc2c1	1.07	6.8	-0.902	-0.838	6.7	3.13*	8128*	1728	+
CCOC(=O)c1c(C)[nH]c(C(=O)COC(=O)c2[nH]c(C)c(C(C)=O)c2C)c1C	nt	nt	-0.0795	nt	nt	nt	nt	nt	nt
Cc1cc(N2CCN(c3cccc(C(F)(F)F)c3)CC2)n2ncnc2n1	-0.18	-1.6	-0.256	2.8	-16.4	-1.49	nt	nt	nt
C/C(Cl)=C\Cn1c(N2CCCC2)nc2c1c(=O)[nH]c(=O)n2C	0.258	9.5	1.2	-0.294	-12.9	10.5*	16008*	2192	+
C=CCn1c(SCC(=O)Nc2cc(OC)c(NC(=O)c3ccco3)cc2OC)nnc1-c1ccncc1	nt	nt	-0.365	nt	nt	nt	nt	nt	nt
CCN(CCNC(=O)CC1Oc2ccccc2NC1=O)c1ccccc1 (configuration not stated)	-1.38	12.6	-1.19	0.676	2.3	3*	4876	1496	i
CN(C)S(=O)(=O)c1cccc(NC(=S)Nc2ccc(Cl)cc2Cl)c1	nt	nt	1.28	nt	nt	nt	nt	nt	nt
COc1ccc(C(=O)COC(=O)CSCc2c(C)noc2C)cc1OC	-0.262	6.2	-0.148	-1.55	-27.6	7.58*	17860*	1868	+
COc1ccc(Cc2nn3c(-c4cc(OC)c(OC)c(OC)c4)nnc3s2)cc1	0.0267	3.1	0.735	1.26	-26.9	4.66*	8960*	1520	+
Cn1c(=O)c2c(-c3ccc(C(C)(C)C)cc3)n(N3CCOCC3)cc2n(C)c1=O	-0.211	5.9	-0.361	-1.2	3.4	3.8*	9948*	1848	i
CCc1nnc(NC(=O)CSc2nnc(Cc3cccn3C)n2C)s1	0.606	-7.4	0.00112	1.15	11.0	-0.386	nt	nt	nt
CCOC(=O)c1cc(-c2ccccc2)sc1N	0.00595	8.3	0.0728	0.469	0.0	12.3*	19816*	1684	+
CCn1c(=S)sc2c(=O)n(-c3ccccc3)c(SC)nc21	-0.685	5.1	0.697	-0.795	5.2	1.17	nt	nt	nt
NC(CC(=O)OC1CCCCC1)C(=O)OC1CCCCC1 (configuration not stated)	0.0438	-7.5	-0.471	0.619	13.1	0.413	nt	nt	nt
CC1(C)Cc2c(c(-c3ccco3)[nH]c(=O)c2C#N)CO1	0.2	6.0	1.55	0.0867	7.2	4.25*	15660*	1772	+
CC(=O)c1cccc(NC2c3ncccc3C(=O)N2Cc2ccco2)c1 (configuration not stated)	1.08	3.9	0.0457	1.06	11.5	19.5*	19736*	nt	+
CCOC(=O)c1c(NC(=O)CN2CCOCC2)sc2c1CCCC2=O	-1.31	-1.1	0.297	0.0116	2.0	5.44*	8480*	1768	+
SMILES	M1 antag	FXIa mix inh	hDAT+cocaine	M1 agonist	FXIIa inh mix	D1 mod	D1 mod confirm	D1 ag no DA	Isoprot counter
O=C(O)c1ccc(CSc2nnc(COc3ccc(Cl)cc3Cl)o2)cc1	0.182	26.1	0.0089	1.16	-2.2	5.59*	10144*	nt	+
O=c1c2cc3ccccc3n2cnn1Cc1ccccc1F	-0.334	13.8	0.252	1.49	4.1	3.1*	21084*	1636	+
CNc1nc(C)c(C#N)c(-c2ccccc2)c1C(C)=O	-0.00377	7.1	-0.516	0.194	3.6	5.84*	12136*	1680	i
CS(=O)(=O)N(CC(=O)N1CCN(c2ccccc2)CC1)Cc1ccc(Cl)cc1	nt	nt	-0.148	nt	nt	nt	nt	nt	nt
CC1(C)CC(=O)C2=C(C1)N(c1ccccc1)C(N)=C(C#N)C2c1ccsc1 (configuration not stated)	nt	nt	-0.0219	nt	nt	nt	nt	nt	nt
CCOC(=O)c1sc(-c2ccccc2)cc1N	-0.615	8.0	0.454	0.153	-19.1	6.1*	12680*	1780	i
Cn1c(=O)n(Cc2ccc(F)cc2)c(=O)c2c1nc1n2CCCN1Cc1ccccc1	-0.423	-0.3	0.589	0.929	3.5	-0.235	nt	nt	nt
COc1ccc(-c2nnc(CSc3nc4ccccc4c(=O)n3CC(C)C)o2)cc1OC	0.613	6.7	-0.127	-0.42	-11.7	5.76*	6848*	nt	+
Cc1nc2cc(NC(=O)NCc3ccco3)ccc2o1	0.0308	2.5	0.0262	0.146	-0.2	-0.484	nt	nt	nt
NC(=O)[C@@H]1CCCCNc2c(F)cc([N+](=O)[O-])cc2C(=O)N[C@@H](CC(=O)O)C(=O)N[C@@H](CCC(=O)O)C(=O)N1	nt	nt	-0.831	nt	nt	nt	nt	nt	nt
CCOC(=O)c1c(NC(=O)CSc2nnnn2-c2ccc(OC)cc2)sc(C)c1C	nt	nt	0.419	nt	nt	nt	nt	nt	nt
Cc1sc2ncn(CC(=O)N(CC(=O)NC3CCCC3)Cc3cccs3)c(=O)c2c1C	0.466	-9.7	0.853	1.53	-1.6	-0.0326	nt	nt	nt
CC12CS(=O)(=O)CC1SC(=S)N2c1ccccn1 (configuration not stated)	0.944	16.1	-0.0126	0.205	5.1	-0.0158	nt	nt	nt
C=CCn1c(C(C)NC(=O)COC)nc2ccccc21 (configuration not stated)	0.476	6.6	2.25	-0.129	2.7	5.4*	5084	1624	i
CCn1c2ccccc2c2nc3ccccc3nc21	0.0132	0.7	0.222	-0.0383	4.5	5.61*	15700*	nt	i
CCOCCCNC(=O)Cn1nc(-c2ccccc2)ccc1=O	0.0848	-4.2	nt	-0.668	11.8	-0.189	nt	nt	nt
